Experimental data taken from PubChem BioAssay AID1030 (National Center for Advancing Translational Sciences (NCATS), 2008).
Values joined by “and” are separate entries in the source; they are usually repeats but may differ in a detail not shown here. Equal entries are not always repeated. The whole screen tested about 220,000 compounds, of which about 16,000 (7.3%) were called active. Roughly 25% stayed inconclusive and do not appear here. Only a selection was taken, and actives are over-represented in it overall. Unmarked numbers belong to inactive results. Calls follow the shape of the dose curve; as a rule, active = well fitted inhibition curve with a large enough effect (not every such curve was filed as active); inconclusive = small, poorly fitted or top-dose-only effect, or another doubt; inactive = no such curve, though single readings can be large or run the other way.

Each compound was assayed against Aldehyde dehydrogenase 1A1 (Homo sapiens) (UniProt P00352) (assay: qHTS Assay for Inhibitors of Aldehyde Dehydrogenase 1 (ALDH1A1)). Conditions: Purified ALDH1A1, NADH fluorescence, propionaldehyde substrate; series mostly up to 75.3 µM; activity, negative = inhibition: at the top concentration.
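For activity, negative = inhibition in this document: plate controls were no enzyme wells and a reference inhibitor.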
Potency is read from the fitted curve at half-maximal effect.

Aldehyde dehydrogenase 1A1 (Homo sapiens), sequence (P00352 whole entry, looked up): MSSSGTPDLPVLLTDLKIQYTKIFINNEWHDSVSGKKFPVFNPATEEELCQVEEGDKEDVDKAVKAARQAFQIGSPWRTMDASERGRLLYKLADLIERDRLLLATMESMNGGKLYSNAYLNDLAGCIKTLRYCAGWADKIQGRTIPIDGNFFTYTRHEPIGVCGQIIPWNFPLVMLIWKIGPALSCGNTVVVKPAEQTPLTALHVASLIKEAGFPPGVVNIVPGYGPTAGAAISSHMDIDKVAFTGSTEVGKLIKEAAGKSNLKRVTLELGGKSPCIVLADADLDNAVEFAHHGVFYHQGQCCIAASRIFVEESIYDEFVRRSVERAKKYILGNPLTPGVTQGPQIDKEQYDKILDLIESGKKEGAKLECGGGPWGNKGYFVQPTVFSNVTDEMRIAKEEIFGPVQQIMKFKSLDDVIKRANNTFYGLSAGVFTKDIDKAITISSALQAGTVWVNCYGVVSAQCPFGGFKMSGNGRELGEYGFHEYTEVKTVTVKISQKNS

Row | SMILES | activity, negative = inhibition | Potency
1 | COc1ccc(CCNC(=O)CSc2nc3[nH]ncc3c(=O)n2-c2cccc(C(F)(F)F)c2)cc1OC | 3.85% | –
2 | CCC1(C)Cc2c(sc3nc(SC)[nH]c(=O)c23)CO1 (stereo unspecified) | 0.569% | –
3 | Cc1cc(C)c(NC(=O)c2oc3ccccc3c2COc2ccccc2)c(C)c1 | 11.3% | –
4 | CCOc1ccc(CCNC(=O)C(CC)n2nc(C)n3c(cc4sccc43)c2=O)cc1OCC (stereo unspecified) | – | 31.6 µM (active)
5 | COc1ccc(/C=N/NC(=O)c2cccc(C(F)(F)F)c2)cc1 | 143% | –
6 | COc1ccc(C)cc1NC(=O)CCS(=O)(=O)c1cccc2nonc12 | -4.87% | –
7 | CCN(CC)S(=O)(=O)c1cccc(C(=O)Nc2ccccc2)c1 | -7.46% | –
8 | Cc1ccccc1CS(=O)(=O)CC1(O)CCN(C(=O)c2cccc(C(F)(F)F)c2)CC1 | 8.45% | –
9 | COc1ccc(-n2cnnc2SCC(=O)Nc2cccc([N+](=O)[O-])c2)cc1 | 5.76% | –
10 | O=C(CCCc1ccccc1)NCc1ccccc1 | -5.53% | –
11 | COc1cc(C(=O)N(Cc2ccc(N(C)C)cc2)C2CCS(=O)(=O)C2)cc(OC)c1OC (stereo unspecified) | -4.2% | –
12 | Cc1nc2cc(NC(=O)NC3CC3)ccc2n1C | -9.58% | –
13 | COc1ccc(/C=C/NC(=O)Cc2ccc(OC)c(OC)c2)cc1 | 8.87% [at 13.5 µM] and 1.01% [at 13.5 µM] | –
14 | COc1cc(/C=N\Nc2ccc([N+](=O)[O-])cn2)ccc1OCC(=O)O | -9.72% | –
15 | CCc1ccc2c(c1)C1(NN=C(c3ccccc3)S1)C(=O)N2 (stereo unspecified) | – | 28.2 µM (active)
16 | Cc1cc(C)n(-c2ccc3nncn3n2)n1 | 9.72% | –
17 | COc1ccc2c(c1)CCc1c(C(=O)Nc3c(C)n(C)n(-c4ccccc4)c3=O)noc1-2 | -2.21% | –
18 | Cc1cc(C)n(C(=O)c2ccc(S(=O)(=O)N3CCCC3)cc2)n1 | -6.45% | –
19 | CCC(CC)C(=O)N1CC(=O)Nc2ccc(Br)cc2C1c1ccccc1 (stereo unspecified) | 0.759% | –
20 | CCc1ccc(Nc2nnc(SCC(=O)c3ccc4c(c3)NC(=O)CO4)s2)cc1 | – | 3.55 µM (active)
21 | Cc1ccc(Oc2cc(NC(=O)CCCn3nc(C)c([N+](=O)[O-])c3C)cc([N+](=O)[O-])c2)cc1 | -9.52% | –
22 | O=C(NC(=S)Nc1ccc2oc(=O)ccc2c1)c1ccc(-c2cccc(Cl)c2Cl)o1 | – | 11.2 µM (active)

Row | SMILES | activity, negative = inhibition | Potency
23 | Cc1nccc(-c2ccc(-n3c(C)ccc3C)cc2)n1 | -3.39% | –
24 | Cc1nn(Cc2ccc(Cl)cc2)c(Cl)c1/C=N/NC(=O)CNc1ccccc1F | 21.3% | –
25 | O=C(COC(=O)c1cc(S(=O)(=O)N2CCCCC2)ccc1Cl)NCc1ccco1 | 0.76% | –
26 | CSCCNCc1cn(-c2ccc(F)cc2F)nc1-c1ccccc1C | – | 35.5 µM (active)
27 | COc1ccc(OC)c(NC(=O)N[C@H](Cc2ccccc2)C(=O)NN)c1 | 0.169% | –
28 | CCOC(=O)CCNC(=O)N1CCCC(C(=O)c2ccccc2SC)C1 (stereo unspecified) | 5.76% | –
29 | Cc1nc(-c2ccc(Cl)cc2)sc1C(=O)CBr | – | 12.6 µM (active)
30 | CCc1ccc(/C=C2\SC(N3CCOCC3)=NC2=O)cc1 | 1.81% | –
31 | CC1CC(NC(=O)/C(C#N)=C/c2ccc[nH]2)CC(C)(C)C1 (stereo unspecified) | 8.63% | –
32 | CCN(CC)C(=O)Oc1ccc(OC(=O)N(CC)CC)cc1 | -3.17% | –
33 | Cc1cccc(OCCC(=O)Nc2cc(S(=O)(=O)N3CCCCC3)ccc2N2CCOCC2)c1 | -16.5% | –
34 | CNC(=O)COc1ccc(S(=O)(=O)Nc2ccccc2)cc1 | -2.45% | –
35 | CCOC(=O)N1CCC(NC(=O)C(NS(=O)(=O)c2ccc3c(c2)CCN3C(=O)CC)C(C)C)CC1 (stereo unspecified) | -1.13% | –
36 | O=C(NNC(=O)c1cnccc1C(F)(F)F)c1ccc(Cl)cc1 | 10.2% | –
37 | CC(=O)c1cc(-c2ccccc2)n(CC(=O)NC2CCCCC2)c1C | 7% | –
38 | COc1ccc(F)c(-c2nc(CN3CCC(c4ccccc4)CC3)c(C)o2)c1 | -4.43% | –
39 | COc1cccc(CC(=O)N2CCCC(CCC(=O)N3CCN(c4ccccn4)CC3)C2)c1 (stereo unspecified) | 2.51% | –
40 | O=C(Nc1ccc2c(c1)OCO2)c1ccc(N2C(=O)c3ccccc3C2=O)cc1 | -14.5% | –
41 | COc1c(C)cc(C(=O)C2CCCN(S(=O)(=O)c3c(C)noc3C)C2)cc1C (stereo unspecified) | -2.76% | –
42 | Cc1cc(NC(=O)CN2CCCC(C)C2)n(-c2nc3ccccc3s2)n1 (stereo unspecified) | 0.548% | –
43 | COc1ccccc1-n1c(CNC(=O)c2ccccc2)nnc1SCC(=O)Nc1nnc(C)s1 | -1.72% | –
44 | CCCOC(=O)c1ccc(N2C(=O)c3ccccc3C2=O)cc1 | 1.75% | –

Row | SMILES | activity, negative = inhibition | Potency
45 | O=C(COC(=O)c1ccc(Cl)nc1)NCc1cccs1 | – | 8.91 µM (active)
46 | CCOC(=O)N1CCN(C(=O)Cn2cnc3ccccc3c2=O)CC1 | -6.76% | –
47 | CCCCNC(=O)Nc1c(C)cc(SC#N)cc1C | – | 0.562 µM (active)
48 | CC[C@H](C)[C@@H](C(=O)N1CCNCC1)n1cc([C@@H](N)Cc2ccc(O)cc2)nn1 | -2.81% | –
49 | COc1cccc(CN2CCNC(=O)C2CC(=O)N(C)CCc2ccccn2)c1 (stereo unspecified) | -0.0979% | –
50 | O=C(Nc1ccc(Sc2ccc(Br)cc2)cc1)c1ccco1 | 2.02% | –
51 | CC1CN(C(=S)SCC(=O)c2ccccc2)CC(C)O1 (stereo unspecified) | 0.843% | –
52 | CC(C)NC(=O)c1ccc(Cl)cc1Cl | -1.33% | –
53 | COc1ccc(S(=O)(=O)Nc2ccc(S(=O)(=O)N3CCCCC3)cc2)cc1OC | – | 0.562 µM (active)
54 | c1c2c(cc3sc(N4CCCCC4)nc13)OCCO2 | – | 20 µM (active)
55 | CCCn1c(N)c(C(=O)CSc2nnc(-c3cccnc3)n2-c2ccc(C)cc2C)c(=O)[nH]c1=O | -1% | –
56 | Cc1ccc(-c2c(C)n([O-])c3c([n+]2=O)CCC3)cc1 | 5.63% | –
57 | O=C(/C=C/c1cccc([N+](=O)[O-])c1)NCCSCc1ccco1 | – | 20 µM (active)
58 | Cc1ccc(-n2[nH]c(C)c(/C=N/N3C(=O)c4cccc5cccc(c45)C3=O)c2=O)cc1 | 4.67% | –
59 | Cc1ccccc1-c1nnc(SCC(=O)NCc2ccc3c(c2)OCO3)n1C | -4.71% | –
60 | CC(C)OCCCNC(=O)c1ccc(C2SCC(=O)N2Cc2ccco2)cc1 (stereo unspecified) | – | 10 µM (active)
61 | COCCCNC(=S)N1CCCC(c2nc3cc(C)c(C)cc3[nH]2)C1 (stereo unspecified) | -2.51% | –
62 | Fc1ccccc1Cn1cnc(NC(=S)NCCc2ccccc2)n1 | 0.197% | –
63 | O=C(NC(=S)Nc1cccc2c(O)cccc12)c1cccc(Br)c1 | – | 3.16 µM (active)
64 | O=C(CN1CCN(C(=O)c2cccc(F)c2)CC1)Nc1ccccc1F | – | 12.6 µM (active)
65 | O=c1c2ccccc2nnn1CSc1nnnn1-c1ccccc1 | -10.9% | –
66 | CC(C)=CCN1CCN(Cc2ccc(Oc3ncccn3)cc2)CC1CCO (stereo unspecified) | 17.4% | –
